According to article PMC4336329 (PLoS ONE, 2015):
The campaign covered roughly 310,000 compounds. About 2,200 (0.71%) showed an effect of 50% or more. Effects have a minus sign here. The entries come from a sample that favours strong results as a whole.

molecular target: human ether-à-go-go-related gene (hERG) potassium channel (human, UniProt Q12809); assay: primary screen, population patch clamp on CHO cells stably expressing hERG; higher = less effect of the substance
Sequence (Q12809 whole entry, looked up): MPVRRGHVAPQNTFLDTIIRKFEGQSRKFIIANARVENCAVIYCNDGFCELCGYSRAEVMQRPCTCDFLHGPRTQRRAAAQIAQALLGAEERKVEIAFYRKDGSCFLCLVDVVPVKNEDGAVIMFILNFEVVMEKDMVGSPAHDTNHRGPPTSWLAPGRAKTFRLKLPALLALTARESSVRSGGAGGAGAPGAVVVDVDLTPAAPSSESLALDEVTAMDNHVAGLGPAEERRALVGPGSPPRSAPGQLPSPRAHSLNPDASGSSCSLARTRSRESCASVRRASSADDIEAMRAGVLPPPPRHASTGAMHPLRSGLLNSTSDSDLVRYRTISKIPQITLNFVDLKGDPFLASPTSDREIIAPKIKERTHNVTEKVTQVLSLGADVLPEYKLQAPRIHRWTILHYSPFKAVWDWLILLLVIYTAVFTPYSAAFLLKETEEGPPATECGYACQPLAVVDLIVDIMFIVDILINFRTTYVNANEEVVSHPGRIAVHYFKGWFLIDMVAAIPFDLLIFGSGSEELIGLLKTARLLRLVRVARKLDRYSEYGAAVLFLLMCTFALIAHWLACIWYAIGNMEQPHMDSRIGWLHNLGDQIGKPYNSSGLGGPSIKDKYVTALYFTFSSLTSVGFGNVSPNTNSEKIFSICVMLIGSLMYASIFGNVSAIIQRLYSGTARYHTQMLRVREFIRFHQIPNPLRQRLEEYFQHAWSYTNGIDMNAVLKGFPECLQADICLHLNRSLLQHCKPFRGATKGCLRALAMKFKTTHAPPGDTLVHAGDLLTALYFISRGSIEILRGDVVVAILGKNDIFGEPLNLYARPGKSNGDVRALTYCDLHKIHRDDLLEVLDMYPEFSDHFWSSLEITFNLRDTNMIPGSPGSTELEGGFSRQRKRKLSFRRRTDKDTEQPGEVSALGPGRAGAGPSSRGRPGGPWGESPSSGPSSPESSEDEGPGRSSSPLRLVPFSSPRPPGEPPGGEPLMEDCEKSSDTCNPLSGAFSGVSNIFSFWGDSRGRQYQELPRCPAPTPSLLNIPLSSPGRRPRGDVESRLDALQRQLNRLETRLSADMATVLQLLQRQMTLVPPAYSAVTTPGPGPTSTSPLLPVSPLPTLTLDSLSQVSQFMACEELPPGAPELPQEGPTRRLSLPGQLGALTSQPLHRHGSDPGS

Row | Structure (SMILES) | hERG current change (%, negative = inhibition) at 1uM [%]
1 | CCN1/C(=C/C=C/c2sc3ccccc3[n+]2CC)Sc2ccccc21.[I-] | -36.8
2 | Cc1ccc(NC(=O)COc2ccc3oc4c(c3c2)CCCC4)nc1 | 2.88
3 | CN1CCC(=O)N([C@H](CSc2ccccc2)c2ccccc2)CC1 | -46.4
4 | COC(CNC(=O)c1ccc2c(c1)ncn2-c1ccc(F)c(F)c1)OC | -5.49
5 | CC1=C(C(=O)Nc2cccc(C(=O)NCc3ccc(F)cc3)c2)SCCO1 | 15.3
6 | COc1ccc(CCN(Cc2cc3ccc(C)cc3[nH]c2=O)C(C)=O)cc1OC | -26.6
7 | Cl.NC(=O)c1ccc(OCCC(O)N2CC=C(c3ccc(F)cc3)CC2)cc1 (centres unmarked) | -53
8 | O=C(CCCC(=O)c1ccc(F)cc1)c1ccc(F)cc1 | 5.62
9 | N#CCC1c2ccccc2CCN1C(=O)Nc1ccc(C(F)(F)F)cc1 (centres unmarked) | -4.23
10 | O=C(O)Cc1ccc(O)c(F)c1 | 4.7
11 | COC(=O)c1scc(C)c1-n1ccc(C(=O)C(=O)N(C)C)c1 | 9.29
12 | CCCc1cc(C(=O)NCCc2ccccc2)no1 | -4.85
13 | CCCCNC(=O)C1CCC(CNS(=O)(=O)c2c(C)cc(C)cc2C)CC1 (centres unmarked) | -13.4
14 | CN1CCN(CC(O)COc2ccc(Cl)cc2)CC1.Cl (centres unmarked) | -5.93
15 | O=C1CCC([N+](=O)[O-])C(c2cc(Br)ccc2F)N1 (centres unmarked) | 14.5
16 | Cc1cc(CNC(=O)CC2C(=O)NCCN2CC(C)(C)C)nn1C (centres unmarked) | 10.4
17 | O=S(=O)(c1ccc(Cl)cc1)N1CCC(O)(CN2CCN(Cc3ccccc3)CC2)CC1 | -75.6
18 | COc1cc(O)c(C(CCN2CCCC2)c2ccc3c(c2)OCO3)c(OC)c1 (centres unmarked) | -41.5
19 | Clc1ccccc1OCCN1CCC(Cc2ccccc2)CC1.O=C(O)C(=O)O | 10.6
20 | OCCC1CN(Cc2cccn2-c2cccnc2)CCN1Cc1ccc(F)cc1 (centres unmarked) | -21.4

Row | Structure (SMILES) | hERG current change (%, negative = inhibition) at 1uM [%]
21 | O=C(c1ccc([N+](=O)[O-])cc1)N1CCN(Cc2ccccc2)CC1 | -28.7
22 | CCOc1ccc(C(C)=O)cc1CN1C(=O)NC2(CCCCCC2)C1=O | 13.5
23 | O=C(CN(C(=O)CNC(=O)c1cccs1)c1ccc2c(c1)OCCO2)NC1CCCC1 | -3.99
24 | OCC1(CCCc2ccccc2)CCN(Cc2cc(F)ccc2F)CC1 | -6.63
25 | Cc1ccccc1Nc1nc(-c2sc(NC(=O)c3ccccc3)nc2C)cs1 | 7.9
26 | COc1ccccc1CCNC(=O)C(=O)NCC1OCCN1S(=O)(=O)c1cc(F)ccc1F (centres unmarked) | 8.74
27 | Cc1ccc(-c2csc3ncnc(N4CCN(C)CC4)c23)cc1C | 10.8
28 | N#Cc1ccc(CSc2nnc(-c3ccncc3)n2CCc2ccccc2)cc1 | -78.2
29 | O=C(Oc1ccc(N(C(=O)c2ccncc2)S(=O)(=O)c2cccs2)cc1)c1ccncc1 | 11.4
30 | Cc1c(S(=O)(=O)N2CCN(c3cccc(Cl)c3)CC2)c(=O)n(C)c(=O)n1C | 5.16
31 | CN1CCN(c2ccc(Cl)cc2NC(=O)CCN2C(=O)c3ccccc3C2=O)CC1 | 6.75
32 | CCN(Cc1ccccc1)CC(O)COC(c1ccc(OC)cc1)c1ccc(OC)cc1 (centres unmarked) | -32.9
33 | Cc1ccc2nc3c(cc(C(=O)NCCc4ccccc4)c(=N)n3CC3CCCO3)c(=O)n2c1 (centres unmarked) | -84
34 | CCCCC(c1nnnn1C1CCCC1)N1CCN(C2CCCCC2)CC1 (centres unmarked) | -63.1
35 | Cc1cccc(Cn2c(SCCN3CCCCC3)nc3c2c(=O)[nH]c(=O)n3C)c1 | -80.7
36 | Cc1ccc2[nH]c3c(=O)n(CCN4CCNCC4)cnc3c2c1 | 18.5
37 | Cc1ccc(C(=O)N/C(=C/c2ccco2)C(=O)N2CCOCC2)cc1 | 8.19
38 | COc1ccc(OCC(O)CNCCNc2nccc(C(F)(F)F)n2)cc1 (centres unmarked) | -6.87
39 | COc1ccc(C(=O)NCCCn2ccnc2)cc1[N+](=O)[O-] | 3.98
40 | CC1CCN(S(=O)(=O)c2ccc3c(c2)c(=O)c(C(=O)NC2CCCC2)cn3C)CC1 | 9.59

Row | Structure (SMILES) | hERG current change (%, negative = inhibition) at 1uM [%]
41 | COc1ccc(CC[NH+](C)CCCN2CC(c3ccccc3)CC2=O)cc1OC.O=C([O-])C(=O)[O-] (centres unmarked) | -61.9
42 | O=C(c1cc(Br)ccc1Cl)N1CCN(c2ccc(N3CCOCC3)nn2)CC1 | 5.71
43 | CN(C)S(=O)(=O)N1CCN(c2ccc([N+](=O)[O-])cc2)CC1 | -60.5
44 | CCc1cc(C(=O)COc2ccc(F)cc2)c(O)cc1O | 5.76
45 | CCOC(=O)[C@H]1[C@H]2COc3ccc(OC)cc3[C@@H]2N2C(=O)c3cc(OC)c(OC)cc3NC(=O)[C@@]12C | 5.4
46 | CC1(C)Cc2c(cnn2-c2ccccc2)C(NC(=O)c2ccoc2)C1 (centres unmarked) | -91.7
47 | Cc1cccc(OCC(=O)Nc2ccc3c(c2)nc(CN2CCCCC2)n3C)c1.Cl | -3.37
48 | CCOc1ccc2[nH]c(=O)c(CN(CCN3CCOCC3)Cc3nnnn3C(C)(C)CC)cc2c1 | 12.1
49 | CC(=O)Nc1ccc(S(=O)(=O)N2CCN(C34CC5CC(CC(C5)C3)C4)CC2)cc1 | 3.31
50 | COc1ccc(/C=N/NC(=O)c2ccc(Br)cc2)cc1CN1CCOCC1 | -23.8
51 | COc1cccc(N2CCN(CC(=O)C34CC5CC(CC(C5)C3)C4)CC2)c1 | 14
52 | COc1ccc(/C=C/CN2CCN(Cc3ccccc3)C(CCO)C2)cc1 (centres unmarked) | -28.9
53 | Cn1c(CN2CCCCC2)nc2cc(NS(=O)(=O)c3ccc(F)cc3)ccc21 | -21.8
54 | COc1ccccc1NS(=O)(=O)c1cc(NC(=O)C2CC2)ccc1N1CCOCC1 | 19.5
55 | CC1(C)C(=O)N(CCN2CCC(C(=O)c3ccc(F)cc3)CC2)c2ccccc21.Cl | -60.8
56 | Cc1occc1-c1nnc(SCC(=O)NC2CCCC2)n1C | 13.5
57 | Cc1[nH]c2ccccc2c1C(=O)CN1CCCC1 | 7.66
58 | CCOC(=O)c1ccc(CSc2nnc(N)s2)cc1 | 5.39
59 | CCCNC(=O)CCC(NS(=O)(=O)c1ccc(C)cc1)C(=O)NCCC (centres unmarked) | 7.66
